# Assay results as given in PubChem BioAssay (NCI).
# Compounds without any hit were thinned out: in the full panel of roughly 83,000, 20% have a hit.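 Growth was measured after 48 h exposure to one concentration of compound in 96-well plates. Values under 10 count as active.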 Unmarked numbers belong to inactive results. Activity calls are given as the source filed them.
# Tests used:
# Test in all cases: NCI-60 one-dose screen, 48 h (100 = growth as untreated, 0 = no growth, -100 = all killed)
# Conditions in all cases: 10 µM unless noted
# DU-145 prostate = system: DU-145 prostate
# K-562 leukemia = system: K-562 leukemia
# MALME-3M melanoma = system: MALME-3M melanoma
# MDA-MB-231 breast = system: MDA-MB-231 breast
# RXF 393 renal = system: RXF 393 renal
# SF-268 CNS = system: SF-268 CNS
# SF-295 CNS = system: SF-295 CNS
# SF-539 CNS = system: SF-539 CNS
# UACC-257 melanoma = system: UACC-257 melanoma
# M14 melanoma = system: M14 melanoma
SMILES,growth (DU-145 prostate),growth (K-562 leukemia),growth (MALME-3M melanoma),growth (MDA-MB-231 breast),growth (RXF 393 renal),growth (SF-268 CNS),growth (SF-295 CNS),growth (SF-539 CNS),growth (UACC-257 melanoma),growth (M14 melanoma)
Nc1cc2ccccc2c(O)c1O,92.7%,5.25% (active),-39% (active),-19.9% (active),-52.5% (active),53.6%,85%,16.2%,89.4%,93.3%
C=CCC(OC(C)=O)c1ccc(OC)c(OC)c1 (stereo not given),121%,116%,124%,128%,124%,97.8%,101%,108%,103%,108%
CCOC(=O)/C(C)=C\c1ccc(OC)c(OC)c1,99.5%,87%,112%,102%,112%,98.3%,100%,101%,108%,105%
CC(=O)N=c1ccc2nc3c(cc(N)c4ccccc43)oc-2c1,-96% (active),-55.7% (active),-67.3% (active),-9.2% (active),14%,-11.1% (active),-65.7% (active),-71.2% (active),-81.5% (active),-68.8% (active)
CN(C)c1ccc2nc3ccc(=[N+](C)C)cc-3oc2c1,59%,16.9%,-21.8% (active),-14.6% (active),89.6%,-17.5% (active),50.3%,7.14% (active),-30.1% (active),3.87% (active)
Cc1ccc(N)c(S(=O)(=O)O)c1,125%,45.1%,129%,109%,108%,115%,116%,98.2%,101%,101%
CC(=O)O[C@H]1CC[C@]2(C)C3=C(C(=O)C[C@H]2C1(C)C)[C@]1(C)CC[C@H]([C@H](C)CCC(=O)O)[C@@]1(C)CC3=O,108%,86.8%,98.1%,107%,110%,111%,96.4%,96.2%,113%,99.3%
CCCC(=O)CC(=O)c1ccccc1,106%,112%,107%,111%,93.6%,97.3%,97%,104%,80.9%,100%
C=CCc1cc(OC)c(OC)c(OC)c1,102%,105%,109%,99%,103%,95.3%,113%,114%,99.1%,103%
Nc1cc(F)ccc1[N+](=O)[O-],117%,114%,108%,105%,94.3%,111%,108%,101%,118%,94.4%
CC(=O)c1cccc(NS(=O)(=O)c2ccc(C)cc2)c1,95.1%,27.4%,96.9%,83.7%,96.3%,89.3%,87.6%,74.6%,86.6%,60.6%
CC(=O)OCC1CCC(COC(C)=O)CC1 (stereo not given),102%,104%,104%,119%,106%,95.1%,99%,104%,82.9%,111%
N#CC1(O)CCCCC1,103%,102%,104%,118%,110%,98.5%,103%,105%,90.2%,95.7%
COC(=O)c1ccc([N+](=O)[O-])c(C)c1,113%,134%,96.9%,117%,105%,105%,109%,96.2%,101%,94%
CCCCCCCCCCCCCCCCCCSC(=N)N,59.2%,40.4%,82.8%,29.5%,71.5%,60.8%,80.9%,86.6%,80.5%,60%
COC1C(=O)CCC2(CO2)C1(O)C1(C)OC1CCC(C)C (stereo not given),48.7%,47.6%,103%,107%,69.5%,74.6%,72.9%,88%,39.9%,56.5%
O=C(NCc1ccco1)Nc1cccc2c(NC(=O)NCc3ccco3)cccc12,53% [100 µM],32.9% [100 µM],111% [100 µM],97.9% [100 µM],117% [100 µM],96.3% [100 µM],84.1% [100 µM],30.2% [100 µM],112% [100 µM],66.3% [100 µM]
O=S1(=O)c2ccccc2Oc2ccccc21,107%,114%,110%,110%,90.7%,107%,91.8%,96.1%,103%,101%
Oc1ccc(N=Cc2ccc(OCc3ccccc3)cc2)cc1,108%,120%,93.5%,92.5%,99.2%,103%,92%,105%,118%,104%
O=C1CSc2ccccc2N1,116%,122%,108%,115%,120%,104%,110%,129%,101%,113%
S=C(NCc1ccccc1)N1CCC(CCCC2CCN(C(=S)NCc3ccccc3)CC2)CC1,105%,69.9%,104%,99.2%,107%,93%,97.7%,99.1%,100%,100%
NC(=O)N1CCOCC1,123%,96.6%,111%,128%,117%,109%,115%,117%,119%,108%
CC(=O)CSc1ncnc2nc[nH]c12,94.3%,82.9%,93.4%,87.5%,89.9%,105%,99.7%,94.8%,78.3%,59.2%
O=C(O)Cc1cccc2ccccc12,115%,96.4%,116%,123%,117%,109%,110%,108%,90.4%,103%
C=CCc1cc(OC)c(O)c(OC)c1,107%,119%,95.1%,104%,119%,97%,97.3%,92.1%,101%,101%
BrCc1cccc(C[P+](c2ccccc2)(c2ccccc2)c2ccccc2)c1,64.9%,28.8%,38.3%,93.2%,84.4%,56.4%,72.2%,35.4%,14.2%,51.4%
Cn1c(=O)c2[nH]c(CCCCC(=O)O)nc2n(C)c1=O,110%,109%,115%,110%,127%,99.2%,123%,106%,103%,111%
